From PubChem BioAssay
Menin MLL FP TR – qHTS Assay for Inhibitors Targeting the Menin-MLL Interaction in MLL Related Leukemias: Competition With Texas Red Labeled MLL-derived Mutant Peptide | Potency, µM (titrated, usually from 61.6 µM), for the others: at the top dose FP activity change, negative = inhibition, hits mostly inhibitors | Menin + Texas Red MLL mutant peptide, fluorescence polarization | 0.23% of 270,000 active | O00255; active = well fitted inhibition curve with a large enough effect in the polarisation, with a control signal flat, not every such curve was filed as active; inconclusive = small, poorly fitted or top-dose-only effect, or effect the other way, or a change in a side signal; inactive = no such curve, though single readings can be large or run the other way; the % refers to the polarisation; note: potency is the fitted concentration of half-maximal effect; % of control where 0% means no effect
TR SRC2 fluor cs – Total Fluorescence Counterscreen for Inhibitors of the Interaction of Thyroid Hormone Receptor and Steroid Receptor Coregulator 2. TRb/SRC2 Texas Red total fluorescence interference. Potency, µM (titrated, usually from 106 µM), for the others: top-dose fluorescence change, negative = quenching. 0.29% of 280,000 active. AID 1479, 2009; active = well fitted curve in either direction with a large enough effect; inconclusive = small, poorly fitted or top-dose-only effect; note: potency is the fitted concentration of half-maximal effect; % is set by controls: 0 for no effect and ±100 for the full control effect
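Human TRb ligand-binding domain at 0.6 uM with 20 nM Texas Red SRC2 peptide in Tris buffer containing 1 uM T3 and 5% DMSO, incubated with compound 5 h at ambient temperature. Total fluorescence (555/632 nm) calculated as parallel + 2 × perpendicular.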
Menin-MLL FL inh – qHTS Assay for Inhibitors Targeting the Menin-MLL Interaction in MLL Related Leukemias: Competition With Fluorescein Labeled MLL-derived Peptide. Fluorescence polarization, fluorescein-MLL peptide displacement from menin. FP activity change, % at 61.4 µM. 290,000 tested, under 10 active. AID 1766, 2009; active = well fitted curve in the direction sought with a large enough effect in the polarisation, not every such curve was filed as active; inconclusive = small, poorly fitted or top-dose-only effect, or effect the other way, or a change in a side signal; inactive = no such curve, though single readings can be large or run the other way; the % refers to the polarisation; note: % of control where 0% means no effect
TRb SRC2 PPI – qHTS for Inhibitors of the Interaction of Thyroid Hormone Receptor and Steroid Receptor Coregulator 2; Thyroid hormone receptor beta (Homo sapiens), P10828; TRbeta-SRC2 peptide binding, fluorescence polarization; receptor liganded with 1 µM T3; Potency, µM (titrated, usually from 106 µM), without a hit: at the highest dose activity change, negative = inhibition, usual class: inhibitors; 0.065% of 280,000 active; AID 1469, 2008; active = well fitted inhibition curve with a large enough effect; inconclusive = small, poorly fitted or top-dose-only effect, or effect the other way;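 note: potency is the fitted concentration of half-maximal effect; plate controls were bound peptide for no effect and peptide without receptor for full effect; nearly all actives have a fitted effect of over 50% in size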
Target sequence (P10828 whole entry, looked up): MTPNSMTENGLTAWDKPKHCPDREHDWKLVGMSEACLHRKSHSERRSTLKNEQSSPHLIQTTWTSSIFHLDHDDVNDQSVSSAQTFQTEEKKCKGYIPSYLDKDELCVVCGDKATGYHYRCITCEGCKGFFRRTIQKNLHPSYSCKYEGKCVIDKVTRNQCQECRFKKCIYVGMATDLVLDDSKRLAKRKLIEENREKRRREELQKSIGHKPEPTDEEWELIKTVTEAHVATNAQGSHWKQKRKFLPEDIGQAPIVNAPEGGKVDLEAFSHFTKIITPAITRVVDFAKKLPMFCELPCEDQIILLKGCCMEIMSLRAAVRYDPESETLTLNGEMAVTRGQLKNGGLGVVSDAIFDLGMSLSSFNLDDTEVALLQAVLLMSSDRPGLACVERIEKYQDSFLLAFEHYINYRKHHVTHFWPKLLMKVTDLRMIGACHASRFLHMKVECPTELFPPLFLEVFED
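Read-out is fluorescence polarization (555 nm excitation, 632 nm emission) of a Texas Red SRC2 coactivator peptide; loss of signal reflects blocked binding to human TRb ligand-binding domain in the presence of 1 uM T3.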
MLL CXXC-DNA inh – qHTS Fluorescence Polarization Assay for Inhibitors of MLL CXXC domain - DNA interaction; AID 2662, 2010; Potency, µM (top dose mostly 115 µM), inactives show at the highest dose activity change, negative = inhibition, actives largely listed as inhibitors; Histone-lysine N-methyltransferase 2A (Homo sapiens), Q03164; 0.037% of 290,000 active; MLL-CXXC / FITC-HOXA9 DNA fluorescence polarization; active = well fitted inhibition curve with a large enough effect in the polarisation, with a control signal flat, not every such curve was filed as active; inconclusive = small, poorly fitted or top-dose-only effect, or effect the other way, or a change in a side signal; inactive = no such curve, though single readings can be large or run the other way; the % refers to the polarisation; note: potency is the fitted concentration of half-maximal effect
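Fluorescence polarization: 7 uM MLL-CXXC (stock) preincubated 5 min with compounds, then 50 nM fluorescein-HOX-A9 DNA (stock) added; 30 min ambient. Buffer 50 mM Tris-HCl pH 7.5, 50 mM NaCl, 1 mM DTT, 0.05% BSA.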
GoLoco inh red – qHTS Assay for Inhibitors of RGS12 GoLoco Motif Activity (Red Fluorophore). Guanine nucleotide-binding protein G(i) subunit alpha-1 (Homo sapiens), P63096. Gai1:RGS12 GoLoco peptide FP, rhodamine, 10 min. Potency, µM (titrated, usually from 61.6 µM), for inactives: at the highest dose activity, negative = inhibition, hits mostly inhibitors. 0.44% of 230,000 active; active = well fitted inhibition curve with a large enough effect, not every such curve was filed as active; inactive = no such curve, though single readings can be large or run the other way; note: potency is the fitted concentration of half-maximal effect; % is set by controls: 0 for no effect and ±100 for the full control effect; nearly all actives have a fitted effect of over 30% in size
* marks the source's active call; other numbers are inactive results; ? = inconclusive; . = no result given; ! = a repeat was not active; [ ] = dose if it differs, or a comment. Sampled rows, rich in hits. Any-hit rate of the full collection: about 0.5%.

SMILES	Menin MLL FP TR	TR SRC2 fluor cs	Menin-MLL FL inh	TRb SRC2 PPI	MLL CXXC-DNA inh	GoLoco inh red
Cn1c(-n2cccc2)c(-c2c(-c3ccccc3)[nH]c3c2c(=O)n(C)c(=O)n3C)c(=O)n(C)c1=O	.	25119µM*[quencher]	.	-11%	.	.
O=C(Nc1cccc(Cl)c1)OCC#CCCl	?	7.9µM*[fluorescent]	?	0.79µM*	.	.
O=S1(=O)c2ccccc2N(Cc2cccc(Cl)c2)c2ccccc21	.	0%	.	-9%	.	.
CC(C)=CCC/C(C)=C\CO	.	1%[201 µM]	.	6%[201 µM]	.	.
O=C(Nc1nc2c(s1)CN(Cc1ccccc1)CC2)c1cccc(S(=O)(=O)N2CCc3ccccc32)c1	7.1µM*	4%	?	8%	?	77%
O=C(/C=C/c1ccc(O)c(O)c1)O[C@@H](C(=O)O)[C@@H](OC(=O)/C=C/c1ccc(O)c(O)c1)C(=O)O	.	-4%	.	-3%	.	-13%
COCCNC(=O)/C(C#N)=C/c1c(N2CCN(C)CC2)nc2c(C)cccn2c1=O	15%	.	-1	.	-6%	.
CCOc1cc(/C=C2\C(=O)N(c3nc(-c4ccc(Br)cc4)cs3)N=C2c2ccccc2)ccc1O	?	28µM*[quencher]	2	20%	-4%	100%
Cc1cc(NC(=O)Cn2c(=O)nc(-c3ccccc3F)c3cc(Cl)ccc32)ccc1Br	.	0.035µM*[quencher]	.	-26%[53 µM]	.	.
Cc1ccc(O)c(Nc2c3ccccc3nc3ccccc23)c1	13µM*	.	-12	.	30%	.
Cc1ccc2scc(N3CCc4ccccc4C3)c(=O)c2c1	.	0%	.	-3%	.	.
Fc1ccc2c(c1)-c1nc(-c3ccccc3)cc(-c3ccccc3)c1CO2	.	-1%	.	1%	.	.
Cc1ccc(C(=O)NCC(c2cccnc2)N2CCc3ccccc3C2)cc1C (stereo not drawn)	.	1%	.	2%	.	.
CCOC(=O)c1c(C)c(-c2ccccc2)n(CC(=O)NCc2cccc(OC)c2)c1C	.	3%	.	-4%	.	.
O=C1OC2(c3cc(I)c(O)c(I)c3Oc3c2cc(I)c(O)c3I)c2c(Cl)c(Cl)c(Cl)c(Cl)c21	?	7.1µM*[fluorescent]	?	25µM*	.	.
CC(=O)Nc1ccc(S(=O)(=O)Oc2ccc(/C=C3\SC(N)=NC3=O)cc2)cc1	14µM*	-3%	-1	12%	2%	-8%
Cn1nc(C(=O)NCc2ccccc2Cl)c2c1-c1ccccc1S(=O)(=O)C2	.	100µM*[quencher]	.	-28%	-12%	.
Cc1cc2cc(CNC(=O)c3ccc(S(=O)(=O)N4CCCC4)cc3)ccc2n1C	?	45µM*[fluorescent]	-24	35µM*	4%	-84%
CCCCOC(=O)[C@@H](C)Oc1ccc(Oc2ccc(C(F)(F)F)cn2)cc1	.	-4%[201 µM]	.	-4%[201 µM]	.	.
COc1ccc(N2CCN(C(c3ccccc3F)c3sc4nc(-c5ccco5)nn4c3O)CC2)cc1 (stereo not drawn)	.	-1%	.	0%	.	.
COc1ccc(C2C(=O)N(C3CCCCCC3)CC(=O)N2CCC2=CCCCC2)cc1 (stereo not drawn)	.	0%	.	-7%	.	.
COc1cc(Cl)c(NC(=O)c2cc(S(=O)(=O)N3CCCCC3)c[nH]2)c(OC)c1	.	20µM*[quencher]	.	-7%	.	.
c1cc2ccc3ccc4ccc5cccc6c(c1)c2c3c4c56	.	0%[201 µM]	.	-5%[201 µM]	.	.
CCOc1ccc(C(=O)CSc2nnc3ccccn23)cc1	0%	-3%	1	-1%	-1%	6%
CCOC(=O)CNS(=O)(=O)c1ccc(F)cc1Br	13%	-2%	-8	9%	.	.
Cc1ccc2cc3c(N)c4c(C)ccc(C)c4nc3nc2c1	-25%	-1%	?	-1%	?	18µM*
CC(C)[N+](C)(C)CC#CC(O)(c1ccccc1)c1ccccc1	.	-7%	1	-9%	20%	3.2µM*
